The results in this text go back to ChEMBL document CHEMBL3988442, “University of Dundee, Small-Polar-MMV Screening Library” (2021).

Molecules are shown by their SMILES. In all, about 48,000 compounds went through this assay and about 13,000 (27%) showed an effect of 50% or more. The list shows a part of the results.

The test system of the experiment is Wolbachia pipientis. As to the kind of experiment: Anti-Wolbachia Cell-Based Screen. The format is functional. Further details: scale not given: in the data most compounds retested in dose-response had high values. The conditions noted are these: 5 µM.
For `COc1ncc(C(=O)N2CCC3(CC2)C(=O)Nc2ccccc23)cn1`, the “Percent Effect” value was -4.36%.
With `Cc1cccc(-n2nc(CC(C)C)nc2CS(C)(=O)=O)c1`, the “Percent Effect” value is listed as 2.26%.
Regarding `O=C(c1cscn1)N1C[C@@H]2[C@@H](C1)OCC(=O)N2CC1CCCC1`, the “Percent Effect” value is listed as -7.986%.
As for `COc1ccc(CN2C[C@@H]3CN(Cc4cccnc4)CCO[C@@H]3C2)cc1.O=C(O)C(F)(F)F.O=C(O)C(F)(F)F.O=C(O)C(F)(F)F`, the “Percent Effect” value came out at 13.72%.
The same measure for `O=C(NCc1ccc(Cl)s1)c1cc(CN2CCCC(O)C2)on1` (configuration not stated): 3.439%.
`O=C(NCC1CCCCC1)N1C[C@H]2C[C@H](C(=O)N3CCCC3)[C@@H](C1)O2`: the “Percent Effect” value is -1.453%.
The same measure for `Cc1cccc(-c2ccc(C(=O)NCC(C)(C)C(N)=O)c(=O)[nH]2)c1`: 6.298%; for `O=C(NCCN1CCCC1)Nc1cc(C(=O)N2CCOCC2)ccc1Cl`: -2.741%.
With `CN(C)CCN1CCCC12CCCN(Cc1ccco1)C2.O=C(O)C(F)(F)F.O=C(O)C(F)(F)F.O=C(O)C(F)(F)F` (configuration not stated), the “Percent Effect” value is -6.586%.
Under `CCCc1nnc(NCCc2noc(C3CC3)n2)o1` stands 133.3%; under `O=C(NCCCOc1cccnc1)c1cn(Cc2ccccc2F)nn1`, -6.028%; under `c1ccc(N2CCN(Cc3cnc(C4CCCCO4)nc3)CC2)cc1` (configuration not stated), 50.77%.
With `COC(=O)C(C)NC(=O)CSCc1nc(O)c2cc(C(C)C)sc2n1` (configuration not stated), the “Percent Effect” value is given as 3.354%.
For `CC(=O)N1CCN(C(=O)NCCCN(C)S(C)(=O)=O)CC1`, the “Percent Effect” value was -13.58%.
Under `COCCNC(=O)NCc1cc(-c2ccncc2)n(C2CCCC2)n1` stands 117.5%; under `CC(CCO)Nc1cccc(C(F)(F)F)n1` (configuration not stated), -9.729%; under `CCNc1ncnc2c1CN(C1CCCNCC1)C(=O)CN2C` (configuration not stated), 112.3%.
For `CN(C)CCNCC1CCOC(C)(C)C1` (configuration not stated), the “Percent Effect” value worked out at 114.8%.
Turning to `COc1cccc(-c2c[nH]c(C3CCCN3)n2)c1.Cl.Cl` (configuration not stated), the “Percent Effect” value is -13.27%.
Consider `O=C(O)c1ccccc1CN1CCCC(Cc2ccn[nH]2)C1` (configuration not stated), for which the “Percent Effect” value was 106.4%.
Consider `COc1ccc(Nc2cc(C)nc(C)n2)cc1N1CCCC1=O`, for which the “Percent Effect” value turned out to be -4.769%.
Regarding `CC(C)C(=O)N1CCC(C)(c2cc[nH]n2)CC1`, the “Percent Effect” value amounted to 145.9%.
As to `COc1cccc(CN2CCCCCC2c2cccs2)c1O` (configuration not stated), the “Percent Effect” value is reported as -12.69%.
For `Cc1cc(OCC(=O)N2CCCC(c3ccn[nH]3)C2)no1` (configuration not stated), the “Percent Effect” value came to 1.786%.
Consider `CCC(=O)c1ccc(OCC(=O)NC(C)c2ncnn2CC)cc1` (configuration not stated), for which the “Percent Effect” value is -19.04%.
In the case of `COc1cc(NC2CCCN(c3ncccc3C#N)C2)cc(OC)c1` (configuration not stated), the “Percent Effect” value amounted to 118.7%.
Consider `Cc1cc(C)n(C2CN(CCC(=O)NCCc3ccccc3)C2)n1`, for which the “Percent Effect” value is given as 114.1%.
`CCC(CO)N(Cc1cccs1)C(=O)CNS(=O)(=O)c1cccs1` (configuration not stated): the “Percent Effect” value is on record as 5.395%.
Consider `OCc1cc2ccccc2nc1N1CCCC1`, for which the “Percent Effect” value is 4.126%.
Under `COC(=O)N1CCC(Nc2cccc(F)c2C#N)CC1` stands 6.326%; under `COCc1c(C(=O)N2CCCC(C(=O)c3nccn3C)C2)noc1C` (configuration not stated), -5.481%.
Consider `Cn1cnnc1C1CCCN(C(=O)c2cnc3ccccc3n2)C1` (configuration not stated), for which the “Percent Effect” value amounted to -5.928%.
The same measure for `Cc1nc(CC(=O)N2CCCC2c2nc(C(C)C)no2)cs1` (configuration not stated): -8.92%; for `Cc1nc(NC(=O)C(C)N2CCN(c3ccccc3F)CC2)sc1C` (configuration not stated): 2.631%.
Under `CS(=O)(=O)NCc1noc2c1CN(C(=O)C1CCC1)CC2` stands 102.9%; under `CCOC(C)C(=O)NCCNS(C)(=O)=O` (configuration not stated), 99.51%.
`O=C(NCCN1CCOCC1)c1ccn(-c2ccccc2F)n1`: the “Percent Effect” value was 7.854%.
As for `Cn1ccc(C(=O)NC2CCC23CCN(Cc2cnn(C)c2)CC3)c1.O=C(O)C(F)(F)F` (configuration not stated), the “Percent Effect” value is recorded as 118.5%.
Consider `CN(C)CC1CN(CC(=O)N2CCc3ccccc32)CCO1` (configuration not stated), for which the “Percent Effect” value stood at -2.513%.
Turning to `CCCOC1CCCN(c2ccnc(C(=O)NCc3ccco3)c2)C1` (configuration not stated), the “Percent Effect” value was 6.201%.
In the case of `CN(CC(=O)NCC(=O)Nc1ccc(F)cc1)Cc1cccs1`, the “Percent Effect” value was found to be 82.61%.
Take `Cc1nc2[nH]cnc(NCCCN3CCOCC3)c-2n1`: the “Percent Effect” value is recorded as 111.6%.
The same measure for `Cc1cccc(-c2nc(CN3CCCCC3Cn3cncn3)no2)c1` (configuration not stated): -2.041%; for `CN(Cc1ccco1)C(=O)C1CSCN1C(=O)c1cccnc1` (configuration not stated): 0.06211%; for `O=C(NCc1ccccc1)N1CCn2c(Cn3cccn3)cnc2C1`: -1.854%.
Turning to `O=C(c1cnc(NCCC2CCCO2)c(Cl)c1)N1CCCCC1` (configuration not stated), the “Percent Effect” value was -6.452%.
As to `CN(C)C(=O)C1(C)CN(Cc2cn(C)c3ccc(F)cc23)CCO1` (configuration not stated), the “Percent Effect” value was determined as 142.1%.
In the case of `CCCN1CCCn2nc(CNC(=O)CCOC)cc2C1`, the “Percent Effect” value came to 16.28%.
Under `CCC(NC(=O)c1c(C(=O)O)cnn1C)c1ccc(C)cc1C` (configuration not stated) stands 109.1%; under `Cc1nn(C)c2ncc(NC(=O)N(C)Cc3cnn(C)c3)cc12`, 3.959%.
For the compound `Cc1cc2n(n1)CC(CNCCc1cnn(C)c1)CN2` (configuration not stated), the “Percent Effect” value is on record as -15.02%.
Under `O=C(Cn1cc(I)cn1)N1CCOCC1` stands 0.7374%; under `Cc1cccc(S(=O)(=O)NC2CCN(CC(F)(F)F)C2)c1` (configuration not stated), -3.118%; under `CN(Cc1cccc(O)c1)C(=O)c1ccc(CCC(C)(C)O)cc1`, -13.77%.
Turning to `COc1ccc(CN(Cc2cn(C)nc2C)CC2CCCO2)c(OC)c1` (configuration not stated), the “Percent Effect” value amounted to 138%.
As to `Cc1cc(CN(C)C(=O)C2CCC(=O)N(CC3CCCCC3)C2)n[nH]1` (configuration not stated), the “Percent Effect” value was 15.57%.
As to `CCC1=N[C@@]2(CC[C@@H]3CN(C(=O)NCC(C)C)C[C@@H]32)C(=O)N1CC(C)C`, the “Percent Effect” value is listed as -11.82%.
For the compound `Cc1cccc(-c2noc(CN3CCOCC3C)n2)c1` (configuration not stated), the “Percent Effect” value was found to be 119.9%.
`CN(CC1(O)CCCC1)C(=O)c1cccc(Nc2cnccn2)c1`: the “Percent Effect” value is recorded as 136.4%.
On to `CN(Cc1ccc(Cl)cc1)S(=O)(=O)N(C)Cc1cnn(C)c1`, for which the “Percent Effect” value is listed as -1.179%.
Consider `CCS(=O)(=O)N1CC[C@H]2OCC[C@@]2(C(=O)NC)C1`, for which the “Percent Effect” value is recorded as -10.89%.
As for `Cl.Cl.Cl.OC(CN1CCN(Cc2cccnc2)CC1)c1cccs1` (configuration not stated), the “Percent Effect” value is -1.04%.
In the case of `COCC(=O)NC[C@H]1OC[C@@H](NC2CCC(F)(F)CC2)[C@@H]1O`, the “Percent Effect” value is recorded as -6.952%.
In the case of `CC(C)(C)c1n[nH]c(C2CN(C(=O)c3cnc[nH]3)CCO2)n1` (configuration not stated), the “Percent Effect” value came to 97.58%.
Turning to `COc1cccc(Cl)c1-c1cc(CN)ccc1F`, the “Percent Effect” value is on record as -5.951%.
Take `N[C@H]1CN(C(=O)CCc2ccccn2)C[C@@H]1c1ccccc1`: the “Percent Effect” value was 8.322%.
In the case of `Cc1ccc2c(c1)OCCCC2NCc1nnc2n1CCCCC2` (configuration not stated), the “Percent Effect” value is given as -3.349%.
In the case of `CCCN(C)C(=O)c1cc(S(=O)(=O)NCC)ccc1C`, the “Percent Effect” value is listed as -9.376%.
For `Nc1nc(CCC(=O)N2CCOC(CC3CCCCC3)C2)cs1` (configuration not stated), the “Percent Effect” value is given as -4.495%.
Regarding `CSCc1nc(CNC(=O)C2CCCN(CC(N)=O)C2)cs1` (configuration not stated), the “Percent Effect” value was -6.144%.
For the compound `CN(Cc1nnc(C2CC2)n1C)C1CCN(CCc2cccs2)C1` (configuration not stated), the “Percent Effect” value was 1.002%.
As to `Cc1cccc2sc(NC(=O)CN3CCC(C)CC3)nc12`, the “Percent Effect” value was -4.691%.
On to `COc1ccc2c(c1)nc1n2[C@@H](CN(C2CCC2)C2CCC2)COC1`, for which the “Percent Effect” value was -7.437%.
Turning to `CC(C)CNC(=O)CSc1nnc(OC(C)C)s1`, the “Percent Effect” value was 1.156%.
Under `Cc1nc(C)n(CC2CCCN2Cc2nc3ccccc3n2C)n1` (configuration not stated) stands 1.241%; under `Cc1nccn1CCCN1CCCC(c2ccccc2)C1` (configuration not stated), 96.96%; under `CN(C)C(=O)[C@H]1C[C@H]2OCC[C@H]2N(CCOc2ccc(Cl)cc2)C1.O=C(O)C(F)(F)F`, -1.97%.
